Laboratory results from PubChem BioAssay AID1159580 (chemical genetic matrix, 2015).
Screen size: about 5,500 compounds; about 2,000 (36%) were called active. Roughly 18% stayed inconclusive and do not appear here. Rule as the data show it: active = normalized growth mostly below about 0.91 (no sharp cut-off); inconclusive = no clear call, values can overlap the other calls; inactive = mostly above about 0.92. This is one part of the list.

Assay: chemical genetic growth profiling, strain panel (AID 1159580);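 also: tested at 20 µM; growth read once vehicle control cultures reached saturation at 30 °C; 1 = growth at the plate median or of vehicle wells; lower values mean less growth of the strain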
Conditions: S. cerevisiae deletion strains, growth OD

Measured: normalized growth

Oc1ccc([C@H]2Oc3cc(O)cc(O)c3C[C@H]2O)cc1
inactive: locus YAL021C, strain ccr4, active compounds read low 0.995 | locus YAL026C, strain drs2, active compounds read low 0.991 | locus YAL030W, strain snc1, active compounds read low 0.988 | locus YBL061C, strain skt5, active compounds read low 0.98 | locus YBR009C, strain hhf1, active compounds read low 1.02 | locus YBR023C, strain chs3, active compounds read low 0.99 | locus YBR171W, strain sec66, active compounds read low 0.969 | locus YBR231C, strain swc5, active compounds read low 0.94 | locus YBR279W, strain paf1, active compounds read low 0.999 | locus YCL011C, strain gbp2, active compounds read low 1.01 | locus YCL016C, strain dcc1, active compounds read low 1.01 | locus YCL069W, strain vba3, active compounds read low 0.981 | locus YCR088W, strain abp1, active compounds read low 0.987 | locus YDL005C, strain med2, active compounds read low 0.988 | locus YDL040C, strain nat1, active compounds read low 0.983 | locus YDR001C, strain nth1, active compounds read low 0.987 | locus YDR069C, strain doa4, active compounds read low 0.952 | locus YDR137W, strain rgp1, active compounds read low 0.996 | locus YDR159W, strain sac3, active compounds read low 0.939 | locus YDR195W, strain ref2 0.933 | locus YDR297W, strain sur2, active compounds read low 0.984 | locus YDR334W, strain swr1, active compounds read low 0.976 | locus YDR335W, strain msn5, active compounds read low 0.995 | locus YDR392W, strain spt3, active compounds read low 0.929 | locus YEL003W, strain gim4, active compounds read low 0.97 | locus YEL037C, strain rad23, active compounds read low 0.982 | locus YEL061C, strain CIN8 (second series), active compounds read low 0.979 | locus YER015W, strain faa2, active compounds read low 0.998 | locus YER016W, strain bim1, active compounds read low 0.991 | locus YER111C, strain swi4, active compounds read low 0.967 | locus YER155C, strain BEM2 (second series), active compounds read low 0.948 | locus YFR010W, strain ubp6, active compounds read low 0.971 | locus YGL167C, strain pmr1, active compounds read low 0.986 | locus YGL173C, strain kem1, active compounds read low 0.977 | locus YGL227W, strain vid30, active compounds read low 0.987 | locus YGL240W, strain doc1, active compounds read low 0.969 | locus YGL253W, strain hxk2, active compounds read low 0.956 | locus YHR013C, strain ard1, active compounds read low 1.01 | locus YHR027C, strain rpn1, active compounds read low 0.979 | locus YHR030C, strain SLT2, active compounds read low 0.983 | locus YHR079C, strain IRE1, active compounds read low 0.981 | locus YHR142W, strain chs7, active compounds read low 0.993 | locus YJL092W, strain hpr5, active compounds read low 0.983 | locus YJL095W, strain BCK1 (second series), active compounds read low 0.977 | locus YJL095W, strain BCK1, active compounds read low 0.97 | locus YJL115W, strain asf1, active compounds read low 0.976 | locus YJL129C, strain trk1, active compounds read low 0.978 | locus YJL154C, strain vps35, active compounds read low 0.984 | locus YJL164C, strain tpk1, active compounds read low 1 | locus YJL166W, strain qcr8, active compounds read low 0.998 | locus YJR066W, strain TOR1, active compounds read low 0.947 | locus YKL160W, strain elf1, active compounds read low 1.02 | locus YKR026C, strain gcn3, active compounds read low 0.968 | locus YKR091W, strain srl3, active compounds read low 0.992 | locus YLL001W, strain dnm1, active compounds read low 0.956 | locus YLL026W, active compounds read low 0.993 | locus YLL041C, strain sdh2, active compounds read low 0.983 | locus YLR027C, strain aat2, active compounds read low 0.976 | locus YLR113W, strain HOG1, active compounds read low 0.977 | locus YLR221C, strain rsa3, active compounds read low 0.964 | locus YLR258W, strain gsy2, active compounds read low 0.999 | locus YLR262C, strain YPT6 (second series), active compounds read low 1 | locus YLR320W, strain mms22, active compounds read low 0.982 | locus YLR342W, strain FKS1, active compounds read low 0.99 | locus YLR357W, strain rsc2, active compounds read low 0.949 | locus YLR370C, strain arc18, active compounds read low 0.977 | locus YLR384C, strain iki3, active compounds read low 0.991 | locus YML120C, strain ndi1, active compounds read low 1 | locus YMR058W, strain fet3, active compounds read low 0.985 | locus YMR125W, strain sto1, active compounds read low 0.99 | locus YMR129W, active compounds read low 0.989 | locus YMR205C, strain PFK2, active compounds read low 1 | locus YMR231W, strain pep5, active compounds read low 0.976 | locus YNL071W, strain lat1, active compounds read low 1 | locus YNL183C, strain NPR1, active compounds read low 0.956 | locus YNL209W, strain ssb2, active compounds read low 1.01 | locus YNL248C, strain rpa49, active compounds read low 0.956 | locus YNL322C, strain KRE1 (second series), active compounds read low 0.995 | locus YNR049C, strain mso1, active compounds read low 0.987 | locus YOR001W, strain rrp6, active compounds read low 0.947 | locus YOR070C, strain gyp1, active compounds read low 0.99 | locus YOR080W, strain dia2, active compounds read low 0.974 | locus YOR083W, strain WHI5, active compounds read low 1.01 | locus YOR106W, strain vam3, active compounds read low 1.02 | locus YOR231W, strain MKK1, active compounds read low 0.978 | locus YOR265W, strain rbl2, active compounds read low 0.981 | locus YOR270C, strain vph1, active compounds read low 0.958 | locus YOR290C, strain snf2, active compounds read low 1.03 | locus YPL051W, strain arl3, active compounds read low 0.954 | locus YPL078C, strain atp4, active compounds read low 1.01 | locus YPL106C, strain sse1, active compounds read low 0.982 | locus YPL240C, strain hsp82, active compounds read low 0.989 | locus YPL256C, strain CLN2, active compounds read low 0.967
